A number with no mark means an inactive call.
The molecules below were run on Vero E6 infected with SARS-CoV-2 (assay: inhibition of SARS-CoV-2 cytopathic effect; higher = more antiviral protection, active = above 15). Conditions: 1 nM; 48 h.
For Cc1ccnc(NS(=O)(=O)c2ccc(N)cc2)n1 [sulfamerazine], the “inhibition of SARS-CoV-2 cytopathic effect” value (from here on “inhibition”) was 2.3%. With O=C1C=CC(=O)C2=C1C1c3ccccc3C2c2ccccc21 the “inhibition” value was 1.05%. In the case of CCOC(=O)Nc1cc(-c2ccc(C)c(NS(C)(=O)=O)c2)nn2c(C)nnc12 [bromosporine], the “inhibition” value is reported as -4.03%. In the case of CC(C)(Cc1ccc2ccccc2c1)NC[C@@H](O)COc1cccc(Cl)c1C#N, the “inhibition” value is reported as -1.61%. With O=C(NCCCCCCNC(=O)ON=C1CCCCC1)ON=C1CCCCC1 the “inhibition” value was 2.1%.

Same assay, conditions: 8.33 nM; 48 h
With Cc1ccc(C(=O)c2ccc(CC(=O)O)n2C)cc1 [tolmetin] the “inhibition” value was -1.62%. With COc1cccc(-c2cc(=O)c3ccccc3o2)c1N the “inhibition” value was -3.81%. CC(=O)O[C@]1(C(C)=O)CC[C@H]2[C@@H]3C=C(C)C4=CC(=O)CC[C@@H]4[C@H]3CC[C@@]21C [nomegestrol-acetate] was tested, and the “inhibition” value was -1.93%. In the case of O=C1CN(/N=C/c2ccc([N+](=O)[O-])o2)C(=O)N1 [nitrofurantoin], the “inhibition” value is reported as -0.32%. With COc1cc2nccc(Oc3ccc(NC(=O)Nc4ccc(F)cc4F)c(F)c3)c2cc1OC the “inhibition” value was 1.76%. With CS(=O)(=O)N(Cc1ccco1)C[C@@H](O)Cn1c2ccccc2c2ccccc21 the “inhibition” value was 2.61%. For C/C=C1\[C@H]2C=C(C)C[C@]1(N)c1ccc(=O)[nH]c1C2 [(-)-Huperzine A], the “inhibition” value was 2.1%. CC(=O)N(O)C/C=C/c1cccc(Oc2ccccc2)c1 was tested, and the “inhibition” value was 2.16%. For CCOC1O[C@H]([C@@H](COCc2ccccc2)OCc2ccccc2)[C@H](OCc2ccccc2)[C@H]1O (stereo not given in full) [tribenoside], the “inhibition” value was -1.54%. In the case of CCS(=O)(=O)N1CCN(c2ccc(Nc3ncc(C(N)=O)c(NC4CC4)n3)cc2)CC1, the “inhibition” value is reported as -0.99%. For Cc1ccc(-c2ncc[nH]2)cc1NC(=O)c1ccc(OCc2ccccn2)cc1, the “inhibition” value was -0.95%. In the case of C[C@]12CC[C@H](O)CC1=CC[C@@H]1[C@@H]2CC[C@]2(C)C(c3cccnc3)=CC[C@@H]12 [Abiraterone (CB-7598)], the “inhibition” value is reported as 5.09%. In the case of CC(C)(C)c1ccc(O)cc1 [4-tert-butylphenol], the “inhibition” value is reported as 1.9%. In the case of CC(=O)OCC(=O)[C@@]1(O)CC[C@H]2[C@@H]3CCC4=CC(=O)CC[C@]4(C)[C@H]3C(=O)C[C@@]21C [cortisone-acetate], the “inhibition” value is reported as -1.31%. O=C1OC(OC(=O)c2cccnc2Nc2cccc(C(F)(F)F)c2)c2ccccc21 (stereo not given) [talniflumate] was tested, and the “inhibition” value was -1.23%. In the case of N#Cc1ccc(N(Cc2ccc(Br)cc2)n2cnnc2)cc1, the “inhibition” value is reported as -0.63%. With NC(=S)N/N=C/c1coc2ccccc2c1=O.[Cl][Cu][Cl] the “inhibition” value was -0.38%. With Cc1nc(C#Cc2ccnc(Cl)c2)c(C)n1-c1ccc(F)cc1 [basimglurant] the “inhibition” value was -0.64%. CCCCC(=O)O[C@H]1CC[C@H]2[C@@H]3CCc4cc(O)ccc4[C@H]3CC[C@]12C was tested, and the “inhibition” value was 0.74%. C[N+](C)(C)CCOC(=O)CCC(=O)OCC[N+](C)(C)C [succinylcholine-chloride] was tested, and the “inhibition” value was -1.42%. Cc1cc(C)cc(OCC2CNC(=O)O2)c1 (stereo not given) [metaxalone] was tested, and the “inhibition” value was -2.7%. In the case of CC(C(=O)O)c1ccc(C(=O)c2cccs2)cc1 (stereo not given) [suprofen], the “inhibition” value is reported as 0.24%. Cc1cccc(C)c1NC1=NCCCS1 [xylazine] was tested, and the “inhibition” value was 1.2%. In the case of CC1=C(C(=O)O)N2C(=O)[C@@H](NC(=O)[C@H](N)c3ccc(O)cc3)[C@H]2SC1 [cefadroxil], the “inhibition” value is reported as 1.53%. For N=C(NCc1ccc(Cl)cc1)SCCCc1c[nH]cn1 [clobenpropit], the “inhibition” value was 1.91%. For N#Cc1ccccc1-c1cc(-c2ccccn2)cn(-c2ccccc2)c1=O [Perampanel], the “inhibition” value was 0.93%. In the case of C/C(=C\c1csc(C)n1)[C@@H]1C[C@@H]2O[C@]2(C)CCC[C@H](C)[C@H](O)[C@@H](C)C(=O)C(C)(C)[C@@H](O)CC(=O)N1 [ixabepilone], the “inhibition” value is reported as 0.38%. COc1ccc2c(Oc3ccc(NC(=O)c4c(C)n(CC(C)(C)O)n(-c5ccccc5)c4=O)nc3)ccnc2c1 was tested, and the “inhibition” value was 1.91%. For COC(=O)C1=CCCN(C)C1 [arecoline], the “inhibition” value was 1.95%. With COc1cc([S+](C)[O-])ccc1-c1nc2cccnc2[nH]1 (stereo not given) [sulmazole] the “inhibition” value was 3.93%. In the case of O=C(O)CCN(O)C(=O)CCCCCCCCC1CC1, the “inhibition” value is reported as -1.05%. With N=C1N[C@H]2[C@H](CS[C@H]2CCCCC(=O)O)N1 [2-iminobiotin] the “inhibition” value was 1.48%. In the case of Cc1cc(O)ccc1Cl [chlorocresol], the “inhibition” value is reported as 2.29%. CC(C)(Oc1ccc(CCNC(=O)c2ccc(Cl)cc2)cc1)C(=O)O [bezafibrate] was tested, and the “inhibition” value was 0.91%. For O=C(O)C1=CCNCC1 [isoguvacine], the “inhibition” value was 0.98%. With Cc1ccnc(NS(=O)(=O)c2ccc(N)cc2)n1 [sulfamerazine] the “inhibition” value was 2.7%. For O=C1C=CC(=O)C2=C1C1c3ccccc3C2c2ccccc21, the “inhibition” value was 0.78%. In the case of CCOC(=O)Nc1cc(-c2ccc(C)c(NS(C)(=O)=O)c2)nn2c(C)nnc12 [bromosporine], the “inhibition” value is reported as -0.62%. CC(C)(Cc1ccc2ccccc2c1)NC[C@@H](O)COc1cccc(Cl)c1C#N was tested, and the “inhibition” value was 0.41%. For O=C(NCCCCCCNC(=O)ON=C1CCCCC1)ON=C1CCCCC1, the “inhibition” value was 0.56%.

— the supplement of paper PMC13380429
